According to PubChem BioAssay AID1159580 (chemical genetic matrix, 2015):
The whole screen tested about 5,500 compounds, of which about 2,000 (36%) were called active. Inconclusive results (about 18%) are left out. Cut-off read from the data, not from the text of the source: active = normalized growth mostly below about 0.91 (no sharp cut-off); inconclusive = no clear call, values can overlap the other calls; inactive = mostly above about 0.92. This is one part of the list.

Assay: chemical genetic growth profiling, strain panel (AID 1159580);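 note: tested at 20 µM; growth read once vehicle control cultures reached saturation at 30 °C; 1 = growth at the plate median or of vehicle wells; lower values mean less growth of the strain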
Conditions: growth OD

Measured: normalized growth

CCN1CCCC(OC(=O)C(c2ccccc2)c2ccccc2)C1 (centres undefined)
inactive: S. cerevisiae deletion strains, locus YJR075W, strain HOC1, stronger effect = lower value 1 | S. cerevisiae deletion strains, locus YKL009W, strain mrt4, stronger effect = lower value 1.02 | S. cerevisiae deletion strains, locus YKL068W, stronger effect = lower value 0.999 | S. cerevisiae deletion strains, locus YKL085W, strain MDH1 (second series), stronger effect = lower value 1.01 | S. cerevisiae deletion strains, locus YKL085W, strain MDH1, stronger effect = lower value 1.01 | S. cerevisiae deletion strains, locus YKL160W, strain elf1, stronger effect = lower value 0.983 | S. cerevisiae deletion strains, locus YKL190W, strain CNB1, stronger effect = lower value 1.01 | S. cerevisiae deletion strains, locus YKR001C, strain vps1, stronger effect = lower value 1.02 | S. cerevisiae deletion strains, locus YKR026C, strain gcn3, stronger effect = lower value 0.996 | S. cerevisiae deletion strains, locus YKR091W, strain srl3, stronger effect = lower value 0.992 | S. cerevisiae deletion strains, locus YLL001W, strain dnm1, stronger effect = lower value 0.971 | S. cerevisiae deletion strains, locus YLL026W, stronger effect = lower value 0.992 | S. cerevisiae deletion strains, locus YLL041C, strain sdh2, stronger effect = lower value 0.987 | S. cerevisiae deletion strains, locus YLR027C, strain aat2, stronger effect = lower value 0.983 | S. cerevisiae deletion strains, locus YLR039C, strain RIC1, stronger effect = lower value 1.07 | S. cerevisiae deletion strains, locus YLR058C, strain SHM2, stronger effect = lower value 1.01 | S. cerevisiae deletion strains, locus YLR102C, strain apc9, stronger effect = lower value 1.01 | S. cerevisiae deletion strains, locus YLR113W, strain HOG1, stronger effect = lower value 0.958 | S. cerevisiae deletion strains, locus YLR221C, strain rsa3, stronger effect = lower value 0.991 | S. cerevisiae deletion strains, locus YLR258W, strain gsy2, stronger effect = lower value 0.977 | S. cerevisiae deletion strains, locus YLR262C, strain YPT6 (second series), stronger effect = lower value 1.02 | S. cerevisiae deletion strains, locus YLR262C, strain YPT6, stronger effect = lower value 1.08 | S. cerevisiae deletion strains, locus YLR268W, strain sec22, stronger effect = lower value 1.01 | S. cerevisiae deletion strains, locus YLR320W, strain mms22, stronger effect = lower value 0.982 | S. cerevisiae deletion strains, locus YLR330W, strain CHS5, stronger effect = lower value 1.02 | S. cerevisiae deletion strains, locus YLR342W, strain FKS1 (second series), stronger effect = lower value 1.01 | S. cerevisiae deletion strains, locus YLR342W, strain FKS1, stronger effect = lower value 0.985 | S. cerevisiae deletion strains, locus YLR357W, strain rsc2, stronger effect = lower value 0.933 | S. cerevisiae deletion strains, locus YLR370C, strain arc18, stronger effect = lower value 0.994 | S. cerevisiae deletion strains, locus YLR371W, strain rom2, stronger effect = lower value 1.01 | S. cerevisiae deletion strains, locus YLR384C, strain iki3, stronger effect = lower value 0.983 | S. cerevisiae deletion strains, locus YLR418C, strain cdc73, stronger effect = lower value 0.998 | S. cerevisiae deletion strains, locus YML016C, strain PPZ1, stronger effect = lower value 1 | S. cerevisiae deletion strains, locus YML032C, strain rad52, stronger effect = lower value 1.01 | S. cerevisiae deletion strains, locus YML120C, strain ndi1, stronger effect = lower value 0.961 | S. cerevisiae deletion strains, locus YML124C, strain tub3, stronger effect = lower value 1 | S. cerevisiae deletion strains, locus YMR058W, strain fet3, stronger effect = lower value 0.982 | S. cerevisiae deletion strains, locus YMR078C, strain ctf18, stronger effect = lower value 1 | S. cerevisiae deletion strains, locus YMR125W, strain sto1, stronger effect = lower value 0.977 | S. cerevisiae deletion strains, locus YMR129W, stronger effect = lower value 0.969 | S. cerevisiae deletion strains, locus YMR205C, strain PFK2, stronger effect = lower value 0.984 | S. cerevisiae deletion strains, locus YMR223W, strain ubp8, stronger effect = lower value 1.01 | S. cerevisiae deletion strains, locus YMR231W, strain pep5, stronger effect = lower value 0.998 | S. cerevisiae deletion strains, locus YMR307W, strain GAS1, stronger effect = lower value 1.09 | S. cerevisiae deletion strains, locus YNL067W, strain RPL9B, stronger effect = lower value 1.01 | S. cerevisiae deletion strains, locus YNL071W, strain lat1, stronger effect = lower value 0.973 | S. cerevisiae deletion strains, locus YNL153C, strain GIM3, stronger effect = lower value 0.992 | S. cerevisiae deletion strains, locus YNL183C, strain NPR1, stronger effect = lower value 0.943 | S. cerevisiae deletion strains, locus YNL209W, strain ssb2, stronger effect = lower value 1.01 | S. cerevisiae deletion strains, locus YNL233W, strain BNI4, stronger effect = lower value 1.01 | S. cerevisiae deletion strains, locus YNL248C, strain rpa49, stronger effect = lower value 0.989 | S. cerevisiae deletion strains, locus YNL250W, strain rad50, stronger effect = lower value 1 | S. cerevisiae deletion strains, locus YNL271C, strain bni1, stronger effect = lower value 1.01 | S. cerevisiae deletion strains, locus YNL298W, strain CLA4, stronger effect = lower value 1.01 | S. cerevisiae deletion strains, locus YNL307C, strain MCK1, stronger effect = lower value 1.01 | S. cerevisiae deletion strains, locus YNL322C, strain KRE1 (second series), stronger effect = lower value 0.992 | S. cerevisiae deletion strains, locus YNL322C, strain KRE1, stronger effect = lower value 1.01 | S. cerevisiae deletion strains, locus YNR049C, strain mso1, stronger effect = lower value 0.981 | S. cerevisiae deletion strains, locus YNR052C, strain pop2, stronger effect = lower value 1.02 | S. cerevisiae deletion strains, locus YOL006C, strain TOP1, stronger effect = lower value 0.982 | S. cerevisiae deletion strains, locus YOL012C, strain htz1 1.06 | S. cerevisiae deletion strains, locus YOL147C, strain pex11, stronger effect = lower value 1 | S. cerevisiae deletion strains, locus YOR001W, strain rrp6, stronger effect = lower value 0.973 | S. cerevisiae deletion strains, locus YOR061W, strain CKA2, stronger effect = lower value 1.01 | S. cerevisiae deletion strains, locus YOR069W, strain VPS5, stronger effect = lower value 1.01 | S. cerevisiae deletion strains, locus YOR070C, strain gyp1, stronger effect = lower value 0.998 | S. cerevisiae deletion strains, locus YOR080W, strain dia2, stronger effect = lower value 0.975 | S. cerevisiae deletion strains, locus YOR083W, strain WHI5, stronger effect = lower value 0.98 | S. cerevisiae deletion strains, locus YOR106W, strain vam3, stronger effect = lower value 0.988 | S. cerevisiae deletion strains, locus YOR136W, strain idh2, stronger effect = lower value 1 | S. cerevisiae deletion strains, locus YOR144C, strain elg1, stronger effect = lower value 0.996 | S. cerevisiae deletion strains, locus YOR184W, strain ser1, stronger effect = lower value 1.04 | S. cerevisiae deletion strains, locus YOR231W, strain MKK1, stronger effect = lower value 0.983 | S. cerevisiae deletion strains, locus YOR265W, strain rbl2, stronger effect = lower value 0.995 | S. cerevisiae deletion strains, locus YOR270C, strain vph1, stronger effect = lower value 0.987 | S. cerevisiae deletion strains, locus YOR290C, strain snf2, stronger effect = lower value 0.98 | S. cerevisiae deletion strains, locus YOR316C, strain cot1, stronger effect = lower value 1.01 | S. cerevisiae deletion strains, locus YPL051W, strain arl3, stronger effect = lower value 0.988 | S. cerevisiae deletion strains, locus YPL055C, strain LGE1, stronger effect = lower value 0.996 | S. cerevisiae deletion strains, locus YPL078C, strain atp4, stronger effect = lower value 0.974 | S. cerevisiae deletion strains, locus YPL106C, strain sse1, stronger effect = lower value 0.97 | S. cerevisiae deletion strains, locus YPL240C, strain hsp82, stronger effect = lower value 0.991 | S. cerevisiae deletion strains, locus YPL256C, strain CLN2, stronger effect = lower value 0.979 | S. cerevisiae deletion strains, locus YPR119W, strain clb2, stronger effect = lower value 1.01 | S. cerevisiae deletion strains, locus YPR141C, strain kar3, stronger effect = lower value 1 | S. cerevisiae deletion strains, locus YPR163C, strain tif3, stronger effect = lower value 1 | S. cerevisiae deletion strains, locus YPR167C, strain met16, stronger effect = lower value 1.01 | S. cerevisiae deletion strains, strain wtn01, stronger effect = lower value 1 | S. cerevisiae strains, strain wild type, stronger effect = lower value 1.01
